Measurements taken from PubChem BioAssay (EPA / NIEHS).
Inconclusive results are not listed. Activity calls are given as the source filed them. Rule for the calls: active = hit-call score of the fitted dose curve at least 0.9, where 1 is the maximum; inconclusive = response in the unintended direction; inactive = score below 0.9.

Experiments:
[1] = TOX21_p53_BLA_p2_viability: Viability Assessment in the Tox21 HCT-116 p53 Agonism Beta-lactamase Assay, Phase 2 (AID 2283591);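 note: compound exposure lasted 16 h at 37 °C; actives lower the ATP signal meaning cytotoxicity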
Procedure, shortened: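 HCT-116 p53-bla cells (4000/well) rested 5 h at 37C, then received compounds in DMSO (217-fold dilution) for 16 h at 37C, 5% CO2. After the CCF4 read, CellTiter-Glo was added; ATP luminescence was read after 30 min at room temperature.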

[2] = target: Cellular tumor antigen p53 (Homo sapiens) (UniProt P04637); test: TOX21_p53_BLA_p2_ratio: Tox21 HCT-116 p53 Agonism Beta-lactamase Assay, Ratio, Phase 2 (AID 2283592)
Procedure, shortened: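 Human colon HCT116 cells with an inducible p53 beta-lactamase reporter are exposed to test chemicals for 16 h at 37C. Reporter induction is read as the 460/530 nm emission ratio after CCF4-AM loading, normalized to DMSO.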

[3] = target: Cellular tumor antigen p53 (Homo sapiens) (UniProt P04637); test: TOX21_p53_BLA_p3_ratio: Tox21 HCT-116 p53 Agonism Beta-lactamase Assay, Ratio, Phase 3 (AID 2283596)
Procedure, shortened: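 HCT116 p53-bla cells (4000/well) given compound in DMSO (217-fold dilution) after 5 h, incubated 16 h at 37C. CCF4-AM substrate 2 h at room temperature; 460/530 nm emission ratio, gain fitted against DMSO.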

[4] = TOX21_p53_BLA_p4_viability: Viability Assessment in the Tox21 HCT-116 p53 Agonism Beta-lactamase Assay, Phase 4 (AID 2283597);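 note: hits lower the luminescence signal meaning cytotoxicity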
Procedure, shortened: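 Luminescent ATP readout (CellTiter-Glo, 30 min, room temperature) in the same wells as the p53 bla ratio. HCT116 cells were treated for 16 h at 37C with DMSO-dissolved compounds.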

[5] = target: Cellular tumor antigen p53 (Homo sapiens) (UniProt P04637); test: TOX21_p53_BLA_p5_ratio: Tox21 HCT-116 p53 Agonism Beta-lactamase Assay, Ratio, Phase 5 (AID 2283599)
Procedure, shortened: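 HCT-116 cells carrying a p53-inducible beta-lactamase reporter were seeded at 4000 cells/well and dosed after 5 h with compound in DMSO (217-fold dilution). After 16 h at 37C, CCF4-AM substrate was added for 2 h, and the 460/530 nm emission ratio was scored as gain-of-signal versus DMSO.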

[6] = TOX21_p53_BLA_p5_viability: Viability Assessment in the Tox21 HCT-116 p53 Agonism Beta-lactamase Assay, Phase 5 (AID 2283600)
Procedure, shortened: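 Seeded cells (4000/well) settle 5 h before compound addition. Plates then incubate 16 h at 37C, receive FRET substrate for 2 h, and finally CellTiter-Glo, with luminescence measured after a 30 min room-temperature incubation.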

[7] = target: Cellular tumor antigen p53 (Homo sapiens) (UniProt P04637); test: TOX21_p53_BLA_p4_ratio: Tox21 HCT-116 p53 Agonism Beta-lactamase Assay, Ratio, Phase 4 (AID 2283601)
Procedure, shortened: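 HCT116 cells carrying an inducible beta-lactamase reporter were plated at 4000 cells/well, rested 5 h, then exposed to compounds in DMSO (217-fold dilution) for 16 h at 37C. CCF4-AM substrate was loaded 2 h at room temperature; 460/530 nm emission ratio scored gain-of-signal versus DMSO.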

Measured: AC50

Cellular tumor antigen p53 (Homo sapiens), sequence (P04637 whole entry, looked up): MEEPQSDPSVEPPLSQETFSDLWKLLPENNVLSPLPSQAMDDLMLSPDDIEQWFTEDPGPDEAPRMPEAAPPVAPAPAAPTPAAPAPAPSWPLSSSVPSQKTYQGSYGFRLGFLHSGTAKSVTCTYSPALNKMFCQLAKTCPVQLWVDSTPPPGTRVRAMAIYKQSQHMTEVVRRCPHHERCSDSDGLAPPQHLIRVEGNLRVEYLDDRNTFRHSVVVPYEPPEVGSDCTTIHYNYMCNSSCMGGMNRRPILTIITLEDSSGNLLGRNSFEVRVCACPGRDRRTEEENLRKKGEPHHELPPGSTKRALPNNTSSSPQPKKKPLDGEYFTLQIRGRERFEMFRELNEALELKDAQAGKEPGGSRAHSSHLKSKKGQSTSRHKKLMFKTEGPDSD

CCc1cccc2c3c([nH]c12)C(CC)(CC(=O)O)OCC3 (stereo not given)
inactive: all assays above

NC(=O)C(c1ccccc1)(c1ccccc1)[C@@H]1CCN(CCc2ccc3c(c2)CCO3)C1
inactive: all assays above

N#CCC(=O)NN
inactive: all assays above

CCN(Cc1ccccc1)c1ccccc1
inactive: all assays above

Cc1ccc([N+](=O)[O-])cc1Cl
inactive: all assays above

CNc1ccccc1
inactive: all assays above

FC(F)OC(Cl)C(F)(F)F (stereo not given)
inactive: all assays above

O=S(=O)(O)C(F)(F)F
inactive: all assays above

CC(=O)O[C@@H]1C(=O)O[C@@H]2[C@H]1OC(=O)[C@@H]2OC(C)=O
active: [5] 36.7 µM
inactive: all other assays above

Cc1cc(C(C)(C)C)c(O)c(C)c1CC1=NCCN1
inactive: all assays above

CO[C@@H]1[C@@H](O[C@@H]2O[C@H](C)[C@@H](O[C@H]3C[C@@](C)(O)[C@@H](OC(=O)CC(C)C)[C@H](C)O3)[C@H](N(C)C)[C@H]2O)[C@@H](CC=O)C[C@@H](C)C(=O)/C=C/C2OC2C[C@@H](C)OC(=O)C[C@H]1OC(C)=O (stereo not given in full)
inactive: all assays above

CS(=O)(=O)c1ccc([C@@H](O)[C@@H](CO)NC(=O)C(Cl)Cl)cc1
inactive: all assays above

COc1ccc(CCNC[C@H](O)c2ccc(O)cc2)cc1OC
inactive: all assays above

CC(C)NCC(O)c1ccc(NS(C)(=O)=O)cc1 (stereo not given)
inactive: all assays above

Cc1cc(NS(=O)(=O)c2ccc(N)cc2)nc(C)n1
inactive: all assays above

O=C(Cn1ccnc1[N+](=O)[O-])NCCO
inactive: all assays above

CC(C)Nc1ccccc1
inactive: all assays above

Cc1cc(C)cc(N)c1
inactive: all assays above

CCN(CC)C(C)=O
inactive: all assays above

OCc1ccccn1
inactive: all assays above

NC(=O)c1ncn([C@@H]2O[C@H](CO)[C@@H](O)[C@H]2O)c1O
inactive: all assays above

CC(C)NCC(O)COc1ccc(COCCOC(C)C)cc1 (stereo not given)
inactive: all assays above

O=C(OCC(COC(=O)c1ccccc1)(COC(=O)c1ccccc1)COC(=O)c1ccccc1)c1ccccc1
active: [3] 54.3 µM
inactive: all other assays above

CC(C)NC(=O)c1ccccc1N
inactive: all assays above

O=C(O)Cn1c(C(=O)Nc2nc(-c3ccccc3Cl)cs2)cc2ccccc21
active: [4] 38.9 µM | [5] 37.1 µM | [6] 40.7 µM
inactive: all other assays above

Cc1ccc(O)c(O)c1
inactive: [2] | [3] | [7]
active: [1] 40.8 µM | [4] 41 µM | [5] 66 µM | [6] 42 µM

CC(C)C(O)C(C)(C)CO (stereo not given)
inactive: all assays above

O=[N+]([O-])c1ccc2ncccc2c1
inactive: all assays above

CCC=CC#N
inactive: all assays above

O=CC(=O)c1ccccc1
inactive: all assays above
